Assay results published in the supplement of paper PMC10849652.
Targets with a hit are over-represented here; the source holds about 8,800 in all. About 0.5% of all pairs of compound and target were hits. Unmarked numbers belong to inactive results.

How the values were obtained:
Assay in all cases: log2 fold change, soluble protein after heating vs DMSO (PISA); higher = thermal stabilisation; K562 lysate, 10 uM; active = over 0.2 and 3.5 SD of the protein, either way, in both replicates (recomputed)
[1] = compound: C=CC(=O)N1CCC[C@@H](n2nc(-c3ccc(Oc4ccccc4)cc3)c3c(N)ncnc32)C1 [ibrutinib]
Summary of the method: (§1)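 Values give the log-two fold change in thermal stability against solvent controls, from duplicates. Crude K562 extract at 1 mg/mL protein, made by dounce homogenisation in PBS pH 7.4 with 1 mM MgCl2, was treated with 10 μM compound for 30 min. After 3 min heating across 48°C-58°C, aliquots were pooled, adjusted to 0.5% NP-40 at 4°C and centrifuged at 21,000xg for 90 min. The supernatant was measured by TMTpro 16plex LC-MS/MS with channel sums equalised.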

[2] = compound: CC(=O)c1cnc2ccc(-c3cc(Cl)c(O)c(Cl)c3)nc2c1N[C@H]1CC[C@H](CN(C)C)CC1
Summary of the method: as §1

[3] = compound: CC(C)(C)Cn1c(N)nc2ccc(-c3[nH]c(C(C)(C)C)nc3-c3ccc(F)cc3)nc21 [ralimetinib]
Summary of the method: as §1

[4] = compound: CC(C)(O)CC(=O)NCCn1ccc2ncnc(Nc3ccc(Oc4cccc(C(F)(F)F)c4)c(Cl)c3)c21
Summary of the method: as §1

[5] = compound: CC(C)C1=C2N=C(C=C(N2N=C1)NCC3=CC=CC=C3)NCCCCCCN
Summary of the method: as §1

[6] = compound: CC1=C(C(CC(=O)N1)C2=CC=C(C=C2)C(F)(F)F)C(=O)NC3=C(C=C4C(=C3)C=NN4)F
Summary of the method: as §1

[7] = compound: CC1=C(C2=C(C=C1)C(=O)C3=CC=CC=C3N2CCCN)C
Summary of the method: as §1

[8] = compound: CC1=C(C=C(C=C1)NC(=O)C2=CC(=CC=C2)C(C)(C)C#N)NC3=CC4=C(C=C3)N=CN(C4=O)C
Summary of the method: as §1

[9] = compound: CC1=C(C=C(C=C1)NC(=O)C2=CC(=CC=C2)N(C)C)NC(=O)C3=CC=C(C=C3)O
Summary of the method: as §1

[10] = compound: CC1=CC=C(C=C1)SC2=C3C=C(SC3=CN=C2)C(=O)N
Summary of the method: as §1

[11] = compound: CCCS(=O)(=O)Nc1ccc(F)c(C(=O)c2c[nH]c3ncc(-c4ccc(Cl)cc4)cc23)c1F [vemurafenib]
Summary of the method: as §1

[12] = compound: CCCS(=O)(=O)Nc1ccc(F)c(C(=O)c2c[nH]c3ncc(Cl)cc23)c1F
Summary of the method: as §1

[13] = compound: CCN(CCCOc1ccc2c(Nc3cc(CC(=O)Nc4cccc(F)c4)[nH]n3)ncnc2c1)CCOP(=O)(O)O [barasertib]
Summary of the method: as §1

[14] = compound: CC[C@@H]1C(=O)N(C)c2cnc(Nc3ccc(C(=O)NC4CCN(C)CC4)cc3OC)nc2N1C1CCCC1
Summary of the method: as §1

[15] = compound: CC[C@@H]1C(=O)N(C)c2cnc(Nc3ccc(C(=O)N[C@H]4CC[C@H](N5CCN(CC6CC6)CC5)CC4)cc3OC)nc2N1C(C)C [volasertib]
Summary of the method: as §1

[16] = compound: CCn1c(C(=O)N(C2CC2)C2CC2)cc2c3c(ncn3C)c(Nc3cc(C)n(C)n3)nc21
Summary of the method: as §1

[17] = compound: CCn1cc(-c2ccnc3[nH]c(-c4cccc(CN(C)C)c4)cc23)c(-c2ccc(NC(=O)N(C)C)cc2)n1
Summary of the method: as §1

[18] = compound: CN1CCC(CNc2ccc3ncc(-c4cccc(OC(F)(F)F)c4)n3n2)CC1
Summary of the method: as §1

[19] = compound: CN1CCN(CCOc2cc(OC3CCOCC3)c3c(Nc4c(Cl)ccc5c4OCO5)ncnc3c2)CC1 [saracatinib]
Summary of the method: as §1

[20] = compound: CN1CCN(c2nc(C3=C(c4c[nH]c5ccccc45)C(=O)NC3=O)c3ccccc3n2)CC1 [sotrastaurin]
Summary of the method: as §1

Sequence of UniProt Q15633 (Q15633 whole entry, looked up): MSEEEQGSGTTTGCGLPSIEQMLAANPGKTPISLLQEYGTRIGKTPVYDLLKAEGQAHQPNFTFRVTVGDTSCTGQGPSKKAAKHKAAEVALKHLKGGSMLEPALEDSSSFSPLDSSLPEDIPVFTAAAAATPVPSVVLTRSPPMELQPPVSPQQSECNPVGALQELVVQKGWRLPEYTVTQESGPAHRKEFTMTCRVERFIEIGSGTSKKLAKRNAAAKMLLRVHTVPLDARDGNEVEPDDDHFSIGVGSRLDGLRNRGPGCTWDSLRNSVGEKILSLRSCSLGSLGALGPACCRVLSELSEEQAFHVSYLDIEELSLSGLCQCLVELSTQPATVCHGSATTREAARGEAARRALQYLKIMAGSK
Sequence of UniProt Q14849 (Q14849 whole entry, looked up): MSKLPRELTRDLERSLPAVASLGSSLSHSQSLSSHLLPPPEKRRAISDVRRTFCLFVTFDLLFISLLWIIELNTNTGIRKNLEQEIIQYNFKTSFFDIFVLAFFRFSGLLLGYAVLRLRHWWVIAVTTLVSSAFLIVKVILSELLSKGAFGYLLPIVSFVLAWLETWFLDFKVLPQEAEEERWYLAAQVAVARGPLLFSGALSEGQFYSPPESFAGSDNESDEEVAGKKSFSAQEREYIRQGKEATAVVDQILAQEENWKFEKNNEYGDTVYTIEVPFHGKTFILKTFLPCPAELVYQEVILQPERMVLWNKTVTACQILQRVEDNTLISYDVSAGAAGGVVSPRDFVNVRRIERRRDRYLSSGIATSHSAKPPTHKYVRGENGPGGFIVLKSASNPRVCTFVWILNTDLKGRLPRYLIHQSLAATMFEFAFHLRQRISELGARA
Sequence of UniProt Q15796 (Q15796 whole entry, looked up): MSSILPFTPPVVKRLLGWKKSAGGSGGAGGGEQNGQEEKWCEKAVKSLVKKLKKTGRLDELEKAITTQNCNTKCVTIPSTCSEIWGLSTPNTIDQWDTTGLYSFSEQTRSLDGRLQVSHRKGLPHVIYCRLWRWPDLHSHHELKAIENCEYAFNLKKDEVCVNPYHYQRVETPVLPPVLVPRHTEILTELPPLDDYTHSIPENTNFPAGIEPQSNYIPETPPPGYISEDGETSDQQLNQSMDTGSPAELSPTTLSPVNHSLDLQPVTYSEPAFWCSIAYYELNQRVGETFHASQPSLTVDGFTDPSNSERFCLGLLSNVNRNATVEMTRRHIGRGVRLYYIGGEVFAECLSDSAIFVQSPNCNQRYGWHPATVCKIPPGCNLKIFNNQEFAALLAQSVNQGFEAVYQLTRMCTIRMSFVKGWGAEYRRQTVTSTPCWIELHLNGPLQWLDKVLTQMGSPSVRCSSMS
Sequence of UniProt P19623 (P19623 whole entry, looked up): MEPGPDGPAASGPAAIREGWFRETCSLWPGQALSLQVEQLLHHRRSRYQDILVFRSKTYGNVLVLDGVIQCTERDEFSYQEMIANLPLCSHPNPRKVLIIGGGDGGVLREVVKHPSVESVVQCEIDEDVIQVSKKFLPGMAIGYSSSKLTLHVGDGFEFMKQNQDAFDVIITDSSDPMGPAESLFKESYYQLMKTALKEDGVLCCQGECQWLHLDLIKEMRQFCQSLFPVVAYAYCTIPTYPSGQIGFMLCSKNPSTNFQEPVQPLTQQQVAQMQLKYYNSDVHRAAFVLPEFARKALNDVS
Sequence of UniProt Q9UQE7 (Q9UQE7 whole entry, looked up): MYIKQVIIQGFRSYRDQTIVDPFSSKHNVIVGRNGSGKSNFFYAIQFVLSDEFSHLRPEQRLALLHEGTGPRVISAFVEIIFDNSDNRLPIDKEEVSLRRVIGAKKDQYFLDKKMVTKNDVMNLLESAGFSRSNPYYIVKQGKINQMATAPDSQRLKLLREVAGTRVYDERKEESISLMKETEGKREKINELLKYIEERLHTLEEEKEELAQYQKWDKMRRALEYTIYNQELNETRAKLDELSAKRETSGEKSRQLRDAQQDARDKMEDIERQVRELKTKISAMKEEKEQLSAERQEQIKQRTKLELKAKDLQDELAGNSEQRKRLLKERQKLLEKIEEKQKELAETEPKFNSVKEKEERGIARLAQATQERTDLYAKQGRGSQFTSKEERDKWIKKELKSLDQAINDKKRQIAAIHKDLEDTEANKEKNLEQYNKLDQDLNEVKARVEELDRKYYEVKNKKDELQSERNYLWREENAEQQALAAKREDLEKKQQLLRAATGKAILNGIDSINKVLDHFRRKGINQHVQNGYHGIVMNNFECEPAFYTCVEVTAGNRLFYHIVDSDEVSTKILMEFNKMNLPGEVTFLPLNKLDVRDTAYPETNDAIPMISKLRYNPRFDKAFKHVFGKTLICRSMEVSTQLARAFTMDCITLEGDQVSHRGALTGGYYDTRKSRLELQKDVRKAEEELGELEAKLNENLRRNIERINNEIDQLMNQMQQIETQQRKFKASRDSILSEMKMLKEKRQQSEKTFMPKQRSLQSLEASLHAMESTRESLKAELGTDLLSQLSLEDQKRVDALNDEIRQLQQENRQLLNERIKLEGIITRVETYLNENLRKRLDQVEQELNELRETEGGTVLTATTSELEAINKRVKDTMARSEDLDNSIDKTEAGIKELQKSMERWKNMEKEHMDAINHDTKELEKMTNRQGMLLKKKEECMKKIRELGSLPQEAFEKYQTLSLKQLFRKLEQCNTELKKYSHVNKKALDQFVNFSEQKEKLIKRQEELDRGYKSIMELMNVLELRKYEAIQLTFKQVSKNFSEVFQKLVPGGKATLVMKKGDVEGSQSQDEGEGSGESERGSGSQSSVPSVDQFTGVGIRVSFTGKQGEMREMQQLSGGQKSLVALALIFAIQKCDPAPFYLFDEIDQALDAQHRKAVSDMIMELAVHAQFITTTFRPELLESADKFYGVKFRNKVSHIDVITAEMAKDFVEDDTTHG
Sequence of UniProt O15198 (O15198 whole entry, looked up): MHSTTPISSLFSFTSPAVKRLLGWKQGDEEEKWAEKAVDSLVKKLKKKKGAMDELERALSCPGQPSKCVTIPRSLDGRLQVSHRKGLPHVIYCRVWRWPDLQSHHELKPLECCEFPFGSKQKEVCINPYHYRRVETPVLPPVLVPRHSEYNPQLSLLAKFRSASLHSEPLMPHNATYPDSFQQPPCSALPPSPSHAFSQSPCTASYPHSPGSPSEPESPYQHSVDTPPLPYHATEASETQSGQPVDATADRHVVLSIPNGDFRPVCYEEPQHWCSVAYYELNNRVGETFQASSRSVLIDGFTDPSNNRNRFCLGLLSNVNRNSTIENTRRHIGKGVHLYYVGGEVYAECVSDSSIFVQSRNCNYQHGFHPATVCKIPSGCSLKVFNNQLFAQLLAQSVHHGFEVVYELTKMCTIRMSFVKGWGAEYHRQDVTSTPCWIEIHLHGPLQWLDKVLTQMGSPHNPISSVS
Sequence of UniProt P35270 (P35270 whole entry, looked up): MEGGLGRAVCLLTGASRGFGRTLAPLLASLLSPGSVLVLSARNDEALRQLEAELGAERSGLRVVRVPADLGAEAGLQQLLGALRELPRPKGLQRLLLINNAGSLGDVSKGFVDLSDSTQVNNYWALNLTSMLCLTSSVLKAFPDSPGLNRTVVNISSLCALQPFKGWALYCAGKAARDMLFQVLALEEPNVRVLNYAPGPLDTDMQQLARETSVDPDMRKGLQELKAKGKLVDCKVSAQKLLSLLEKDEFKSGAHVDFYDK
Sequence of UniProt Q9HBR0 (Q9HBR0 whole entry, looked up): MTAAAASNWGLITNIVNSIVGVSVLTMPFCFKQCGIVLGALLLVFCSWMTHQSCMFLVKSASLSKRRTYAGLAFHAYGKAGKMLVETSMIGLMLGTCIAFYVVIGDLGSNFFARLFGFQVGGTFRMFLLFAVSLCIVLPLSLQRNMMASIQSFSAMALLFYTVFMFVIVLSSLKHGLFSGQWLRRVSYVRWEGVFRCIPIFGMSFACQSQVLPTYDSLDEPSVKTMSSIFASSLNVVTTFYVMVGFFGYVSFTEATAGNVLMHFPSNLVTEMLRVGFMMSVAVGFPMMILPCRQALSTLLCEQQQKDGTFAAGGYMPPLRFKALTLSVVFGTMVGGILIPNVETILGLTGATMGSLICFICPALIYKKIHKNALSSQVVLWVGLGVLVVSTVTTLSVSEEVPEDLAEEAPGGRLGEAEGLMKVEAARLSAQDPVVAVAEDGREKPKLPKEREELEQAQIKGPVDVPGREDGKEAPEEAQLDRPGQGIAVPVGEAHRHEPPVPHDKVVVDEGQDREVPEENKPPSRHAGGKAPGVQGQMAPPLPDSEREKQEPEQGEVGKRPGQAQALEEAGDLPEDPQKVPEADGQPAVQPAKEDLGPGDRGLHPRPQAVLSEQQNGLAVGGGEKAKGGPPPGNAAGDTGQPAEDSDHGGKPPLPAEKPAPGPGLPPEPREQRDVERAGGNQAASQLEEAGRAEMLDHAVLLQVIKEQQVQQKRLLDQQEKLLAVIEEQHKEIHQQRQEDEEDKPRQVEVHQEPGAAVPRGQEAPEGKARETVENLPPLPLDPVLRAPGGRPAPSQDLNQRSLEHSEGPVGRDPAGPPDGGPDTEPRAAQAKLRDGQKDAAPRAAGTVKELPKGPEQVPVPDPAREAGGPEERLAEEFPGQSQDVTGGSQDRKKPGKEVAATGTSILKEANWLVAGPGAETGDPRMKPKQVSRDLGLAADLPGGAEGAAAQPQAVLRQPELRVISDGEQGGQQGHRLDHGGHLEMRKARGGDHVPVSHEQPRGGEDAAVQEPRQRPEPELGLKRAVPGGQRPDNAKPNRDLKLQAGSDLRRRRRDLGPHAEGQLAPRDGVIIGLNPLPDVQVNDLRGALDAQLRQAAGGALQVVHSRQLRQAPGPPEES
Sequence of UniProt Q86XK3 (Q86XK3 whole entry, looked up): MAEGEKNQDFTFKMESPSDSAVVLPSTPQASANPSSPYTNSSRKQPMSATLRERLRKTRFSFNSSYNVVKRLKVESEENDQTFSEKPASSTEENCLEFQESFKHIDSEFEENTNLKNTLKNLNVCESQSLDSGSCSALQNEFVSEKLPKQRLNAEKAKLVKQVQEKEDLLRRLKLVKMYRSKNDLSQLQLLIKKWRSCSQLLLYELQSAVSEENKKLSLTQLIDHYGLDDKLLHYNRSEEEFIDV

Target	log2 fold change [1]	log2 fold change [2]	log2 fold change [3]	log2 fold change [4]	log2 fold change [5]	log2 fold change [6]	log2 fold change [7]	log2 fold change [8]	log2 fold change [9]	log2 fold change [10]	log2 fold change [11]	log2 fold change [12]	log2 fold change [13]	log2 fold change [14]	log2 fold change [15]	log2 fold change [16]	log2 fold change [17]	log2 fold change [18]	log2 fold change [19]	log2 fold change [20]
SMAD9 (UniProt O15198)	-0.025	-0.018	-0.034	0.029	0.021	-0.038	0.079	-0.028	-0.072	-0.029	-0.045	-0.003	0.032	-0.011	0.024	0.111	0.021	0.048	0.08	0.007
SMAD2 (UniProt Q15796)	0.041	-0.014	0.025	0.012	0.005	-0.061	-0.014	0.054	0.029	0.017	-0.027	0.074	0.03	-0.031	-0.006	-0.027	0.025	-0.003	0.017	-0.002
SKA2 (UniProt Q8WVK7)	0.037	0.004	0.016	-0.003	0.014	-0.004	0.032	-0.099	-0.011	-0.03	0	0.014	0.078	0	-0.043	0.02	-0.032	-0.015	0.028	-0.097
SMC3 (UniProt Q9UQE7)	0.002	-0.001	-0.023	0.003	-0.002	-0.004	0.01	-0.014	0.011	0.01	-0.018	0.004	-0.004	0.008	-0.013	0.003	0.041	-0.018	-0.011	-0.016
SOAT1 (UniProt P35610)	0.043	0.017	0.151	-0.107	-0.055	-0.046	-0.022	0.1	-0.012	0.019	0.047	0.055	0.008	-0.003	-0.009	-0.061	-0.063	-0.062	0.016	0.019
SRP54 (UniProt P61011)	-0.039	-0.023	0.031	0.015	0.036	0.034	-0.069	-0.021	0.007	-0.009	0.02	-0.024	0	0.068	-0.024	0.017	-0.059	0.006	0.043	0.028
SMC4 (UniProt Q9NTJ3)	-0.002	-0.005	-0.015	-0.012	-0.009	-0.006	0.002	-0.016	0.023	0.013	0.002	0.001	0.022	-0.059	-0.041	0.006	0.053	-0.118	0.015	0.012
SMTN isoform 6 (UniProt P53814)	-0.03	-0.072	-0.02	-0.004	-0.009	0.074	-0.013	0.054	0.05	0.135	0.021	0.061	0.018	-0.007	-0.078	-0.026	-0.036	-0.006	0.013	-0.051
SPR (UniProt P35270)	0.027	0.293	0.024	0	-0.048	-0.051	-0.038	-0.046	-0.028	0.023	0.01	0.026	-0.013	-0.014	-0.003	-0.024	0.158	-0.028	0.093	-0.047
SPAG5 (UniProt Q96R06)	-0.005	0.039	-0.001	0.017	-0.013	0.03	-0.024	-0.024	0.008	-0.005	-0.007	0.04	0.025	-0.016	-0.004	-0.01	-0.004	-0.174	0.004	0.009
SRM (UniProt P19623)	0.018	0.007	0.025	-0.047	-0.011	-0.003	-0.006	0.003	0	-0.011	-0.004	-0.003	-0.008	-0.02	-0.034	-0.001	0.015	0	0.02	0.011
SLC38A10 (UniProt Q9HBR0)	0.103	-0.047	-0.025	-0.056	-0.007	-0.051	-0.018	0.032	-0.001	-0.027	0.1	-0.008	0.014	0.111	-0.015	-0.022	-0.229 (active)	0.022	0.024	0.015
SFR1 isoform 2 (UniProt Q86XK3)	0.023	-0.006	0.003	-0.012	-0.005	-0.006	0.041	0.026	0.06	0.016	-0.031	-0.037	0.024	0.028	0.022	0.013	-0.087	-0.119	-0.04	0.085
SMG1 (UniProt Q96Q15)	0.041	0.017	0.044	-0.019	-0.003	0.005	0.027	0.023	0.017	0.007	0.059	0.031	0.08	0.017	-0.027	-0.026	0.003	-0.072	0.039	0.032
TARBP2 (UniProt Q15633)	-0.013	0	-0.025	-0.042	0.013	0.074	-0.002	0.029	0.062	-0.015	-0.035	0.092	0.093	-0.145	-0.034	-0.016	-0.02	-0.093	0.035	-0.006
STARD3 isoform 3 (UniProt Q14849)	0.039	0.044	-0.074	-0.018	0.011	0.033	-0.072	0.073	0.021	0.028	0.029	0.054	0.051	0.289	0.18	-0.031	-0.122	0.02	-0.091	-0.016
